Experimental data: the supplement of paper PMC6411743
± gives the standard deviation of the averaged measurements. The full data set covers some 6,500 targets. This sample favours those with the largest changes.

Compound: Nc1ncnc2c1ncn2[C@@H]1O[C@H](COP(=O)(O)OP(=O)(O)OP(=O)(O)O)[C@@H](O)[C@H]1O [adenosine triphosphate]
Experiment: NP40-soluble protein abundance relative to vehicle (solubility fold change) (ratio); higher = more soluble protein in presence of ATP
In short: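 Across three independent experiments, values are fold changes against the detergent-processed vehicle for each replicate, based on vsn-normalised intensities. The samples were Jurkat crude lysate treated with eight concentrations (0.1 to 10 mM) for 10 min at room temperature and then 3 min at 37 °C. Lysate was solubilised with 0.8% NP40 and benzonase, ultracentrifuged, and the supernatant analysed by TMT-labelled LC-MS/MS.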

Chain of UniProt Q9Y2G5 (Q9Y2G5 whole entry): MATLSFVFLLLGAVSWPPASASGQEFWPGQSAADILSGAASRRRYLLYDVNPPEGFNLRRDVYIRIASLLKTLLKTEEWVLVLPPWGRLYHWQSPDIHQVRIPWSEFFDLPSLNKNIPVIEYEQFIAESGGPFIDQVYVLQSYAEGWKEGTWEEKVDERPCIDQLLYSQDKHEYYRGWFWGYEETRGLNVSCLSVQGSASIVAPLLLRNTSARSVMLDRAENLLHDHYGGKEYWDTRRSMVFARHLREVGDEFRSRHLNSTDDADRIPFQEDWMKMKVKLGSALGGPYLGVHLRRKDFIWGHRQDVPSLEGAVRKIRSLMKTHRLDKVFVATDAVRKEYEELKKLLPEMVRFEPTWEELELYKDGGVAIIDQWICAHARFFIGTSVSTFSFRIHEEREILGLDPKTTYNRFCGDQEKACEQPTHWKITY
Chain of UniProt Q9Y303 (Q9Y303 whole entry): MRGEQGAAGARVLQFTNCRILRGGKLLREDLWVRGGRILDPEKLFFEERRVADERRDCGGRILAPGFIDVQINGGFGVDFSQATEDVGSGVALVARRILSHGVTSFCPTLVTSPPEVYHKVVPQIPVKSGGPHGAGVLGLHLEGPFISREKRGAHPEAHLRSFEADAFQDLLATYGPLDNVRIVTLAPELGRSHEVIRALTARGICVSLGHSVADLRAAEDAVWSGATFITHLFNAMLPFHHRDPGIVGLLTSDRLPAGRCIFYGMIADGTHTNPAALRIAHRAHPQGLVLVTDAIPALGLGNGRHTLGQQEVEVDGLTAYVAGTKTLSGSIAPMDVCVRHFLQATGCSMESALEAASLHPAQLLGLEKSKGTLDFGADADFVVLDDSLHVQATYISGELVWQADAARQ
Chain of UniProt Q9UK59 (Q9UK59 whole entry): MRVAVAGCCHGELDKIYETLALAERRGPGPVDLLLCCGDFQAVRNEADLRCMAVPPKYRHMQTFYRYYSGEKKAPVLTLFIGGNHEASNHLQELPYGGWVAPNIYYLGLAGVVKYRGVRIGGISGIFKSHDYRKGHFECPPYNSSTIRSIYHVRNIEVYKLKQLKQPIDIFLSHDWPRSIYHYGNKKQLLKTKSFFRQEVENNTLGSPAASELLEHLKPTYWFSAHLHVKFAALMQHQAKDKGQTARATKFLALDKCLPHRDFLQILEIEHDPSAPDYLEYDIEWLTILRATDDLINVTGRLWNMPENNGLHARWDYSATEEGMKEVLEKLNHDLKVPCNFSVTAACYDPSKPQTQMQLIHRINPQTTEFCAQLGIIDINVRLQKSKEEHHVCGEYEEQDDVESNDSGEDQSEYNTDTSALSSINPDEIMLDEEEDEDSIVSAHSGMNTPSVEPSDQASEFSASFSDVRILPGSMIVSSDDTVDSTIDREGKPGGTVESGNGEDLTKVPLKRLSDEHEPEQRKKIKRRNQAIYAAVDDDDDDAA
Chain of UniProt Q9UKU7 (Q9UKU7 whole entry): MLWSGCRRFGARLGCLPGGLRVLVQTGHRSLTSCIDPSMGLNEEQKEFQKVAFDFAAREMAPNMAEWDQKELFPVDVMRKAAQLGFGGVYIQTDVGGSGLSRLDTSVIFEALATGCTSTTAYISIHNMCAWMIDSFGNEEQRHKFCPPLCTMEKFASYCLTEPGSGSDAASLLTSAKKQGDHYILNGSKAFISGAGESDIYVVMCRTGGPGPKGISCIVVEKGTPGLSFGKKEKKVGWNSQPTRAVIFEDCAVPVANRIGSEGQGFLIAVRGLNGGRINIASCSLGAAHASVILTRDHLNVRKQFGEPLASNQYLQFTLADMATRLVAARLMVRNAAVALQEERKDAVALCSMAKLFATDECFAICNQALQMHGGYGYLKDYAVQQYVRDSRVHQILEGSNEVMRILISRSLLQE
Chain of UniProt Q9Y383 (Q9Y383 whole entry): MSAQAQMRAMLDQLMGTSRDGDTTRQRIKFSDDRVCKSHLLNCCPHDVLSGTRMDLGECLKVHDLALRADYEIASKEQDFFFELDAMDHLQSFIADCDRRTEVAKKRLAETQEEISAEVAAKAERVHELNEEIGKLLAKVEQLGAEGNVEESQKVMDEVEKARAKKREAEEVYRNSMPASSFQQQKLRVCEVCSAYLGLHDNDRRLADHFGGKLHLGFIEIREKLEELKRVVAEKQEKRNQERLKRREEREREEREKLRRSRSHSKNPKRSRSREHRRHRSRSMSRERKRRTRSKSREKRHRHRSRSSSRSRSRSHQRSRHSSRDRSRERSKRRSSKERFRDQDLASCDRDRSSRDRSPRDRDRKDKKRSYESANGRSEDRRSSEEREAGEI
Chain of UniProt Q9Y6I9 (Q9Y6I9 whole entry): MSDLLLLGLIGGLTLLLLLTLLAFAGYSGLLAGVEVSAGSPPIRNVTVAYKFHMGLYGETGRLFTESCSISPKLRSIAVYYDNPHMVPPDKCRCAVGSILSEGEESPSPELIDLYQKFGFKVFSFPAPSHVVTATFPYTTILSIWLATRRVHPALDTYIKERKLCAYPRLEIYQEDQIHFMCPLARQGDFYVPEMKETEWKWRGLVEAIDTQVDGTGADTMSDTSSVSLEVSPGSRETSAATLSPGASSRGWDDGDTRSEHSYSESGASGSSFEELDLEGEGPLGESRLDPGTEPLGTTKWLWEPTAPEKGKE
Chain of UniProt Q9Y639 (Q9Y639 whole entry): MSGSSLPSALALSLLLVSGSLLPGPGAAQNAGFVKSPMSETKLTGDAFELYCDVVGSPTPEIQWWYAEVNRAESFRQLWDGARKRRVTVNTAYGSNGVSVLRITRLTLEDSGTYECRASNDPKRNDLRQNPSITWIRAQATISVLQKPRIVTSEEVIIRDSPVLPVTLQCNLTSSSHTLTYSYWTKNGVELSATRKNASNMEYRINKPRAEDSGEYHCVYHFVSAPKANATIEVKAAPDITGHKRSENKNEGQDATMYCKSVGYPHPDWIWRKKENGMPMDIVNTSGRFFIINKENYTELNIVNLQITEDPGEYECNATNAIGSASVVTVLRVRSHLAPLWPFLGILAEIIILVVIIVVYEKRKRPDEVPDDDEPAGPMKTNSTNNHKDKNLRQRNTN
Chain of UniProt Q9ULI0 (Q9ULI0 whole entry): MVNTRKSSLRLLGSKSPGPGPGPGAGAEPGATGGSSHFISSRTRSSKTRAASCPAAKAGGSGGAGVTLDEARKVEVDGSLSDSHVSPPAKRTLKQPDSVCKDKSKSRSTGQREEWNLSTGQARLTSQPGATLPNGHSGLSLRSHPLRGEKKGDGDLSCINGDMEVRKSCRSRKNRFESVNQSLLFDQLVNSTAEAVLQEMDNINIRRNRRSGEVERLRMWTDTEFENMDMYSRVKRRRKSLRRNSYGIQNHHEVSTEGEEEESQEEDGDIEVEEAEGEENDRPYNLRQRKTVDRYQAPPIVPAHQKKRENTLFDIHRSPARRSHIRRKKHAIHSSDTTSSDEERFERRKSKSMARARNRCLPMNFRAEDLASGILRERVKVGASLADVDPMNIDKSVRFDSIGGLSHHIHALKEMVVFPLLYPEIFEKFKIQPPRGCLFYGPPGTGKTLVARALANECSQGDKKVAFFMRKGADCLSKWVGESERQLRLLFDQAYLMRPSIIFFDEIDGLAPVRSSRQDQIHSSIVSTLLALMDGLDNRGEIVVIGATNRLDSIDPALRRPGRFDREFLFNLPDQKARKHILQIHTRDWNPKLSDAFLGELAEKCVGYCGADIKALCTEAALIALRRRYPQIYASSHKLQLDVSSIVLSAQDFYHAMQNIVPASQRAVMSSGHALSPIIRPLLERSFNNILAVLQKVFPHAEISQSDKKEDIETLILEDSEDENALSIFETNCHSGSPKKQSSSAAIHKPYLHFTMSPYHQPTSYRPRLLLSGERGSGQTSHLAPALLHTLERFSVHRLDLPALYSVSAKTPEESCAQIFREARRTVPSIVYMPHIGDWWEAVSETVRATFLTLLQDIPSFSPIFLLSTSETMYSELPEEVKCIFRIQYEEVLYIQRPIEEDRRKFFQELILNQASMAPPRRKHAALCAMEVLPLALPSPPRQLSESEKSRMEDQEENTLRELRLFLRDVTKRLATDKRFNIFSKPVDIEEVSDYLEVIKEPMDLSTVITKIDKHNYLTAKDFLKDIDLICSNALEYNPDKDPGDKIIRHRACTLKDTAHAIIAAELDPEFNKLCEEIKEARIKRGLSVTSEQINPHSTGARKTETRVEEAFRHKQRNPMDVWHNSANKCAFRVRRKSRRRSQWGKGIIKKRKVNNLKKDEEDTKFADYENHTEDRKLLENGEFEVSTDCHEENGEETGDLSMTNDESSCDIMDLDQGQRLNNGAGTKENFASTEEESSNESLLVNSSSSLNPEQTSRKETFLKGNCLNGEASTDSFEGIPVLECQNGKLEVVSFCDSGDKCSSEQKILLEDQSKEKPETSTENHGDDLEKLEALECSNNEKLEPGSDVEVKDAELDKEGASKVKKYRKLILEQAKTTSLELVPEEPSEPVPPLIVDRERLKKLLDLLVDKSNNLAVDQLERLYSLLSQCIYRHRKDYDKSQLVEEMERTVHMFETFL
Chain of UniProt Q9UIV1 (Q9UIV1 whole entry): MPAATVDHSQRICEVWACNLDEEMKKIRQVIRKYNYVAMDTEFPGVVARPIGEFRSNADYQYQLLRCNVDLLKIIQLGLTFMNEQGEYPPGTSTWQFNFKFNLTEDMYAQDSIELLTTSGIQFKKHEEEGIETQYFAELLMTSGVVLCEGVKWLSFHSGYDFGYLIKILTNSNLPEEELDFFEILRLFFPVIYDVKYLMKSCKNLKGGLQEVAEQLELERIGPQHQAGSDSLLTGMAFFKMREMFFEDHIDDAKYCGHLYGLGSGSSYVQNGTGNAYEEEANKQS
Chain of UniProt Q9Y3Q3 (Q9Y3Q3 whole entry): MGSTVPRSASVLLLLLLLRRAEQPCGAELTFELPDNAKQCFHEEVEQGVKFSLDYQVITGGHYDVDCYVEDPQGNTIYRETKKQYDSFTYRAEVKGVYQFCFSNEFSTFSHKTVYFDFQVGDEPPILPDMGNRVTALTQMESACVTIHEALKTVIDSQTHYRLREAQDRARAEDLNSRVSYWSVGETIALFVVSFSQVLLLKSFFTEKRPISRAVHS

Target	NP40-soluble protein abundance (concentration: 1mM)	NP40-soluble protein abundance (concentration: 2mM)	NP40-soluble protein abundance (concentration: 4mM)	NP40-soluble protein abundance (concentration: 6mM)	NP40-soluble protein abundance (concentration: 8mM)	NP40-soluble protein abundance (concentration: 10mM)
PPME1 (UniProt Q9Y570)	0.951 ± 0.039	0.972 ± 0.056	0.956 ± 0.037	0.933 ± 0.085	0.941 ± 0.023	0.953 ± 0.058
UniProt Q9Y5P4|Q9Y5P4-2|Q9Y5P4-3	0.9555 ± 0.0053	0.974 ± 0.025	0.948 ± 0.011	0.949 ± 0.024	0.93 ± 0.011	0.954 ± 0.026
ACAD8 (UniProt Q9UKU7)	1.01 ± 0.049	1 ± 0.064	0.988 ± 0.033	0.961 ± 0.058	0.983 ± 0.029	0.99 ± 0.038
UniProt Q9Y2H0|Q9Y2H0-3|Q9Y2H0-1	0.921 ± 0.038	0.899 ± 0.068	0.922 ± 0.045	0.944 ± 0.025	0.861 ± 0.093	0.85 ± 0.052
UniProt Q9UNF0|Q9UNF0-2	0.963 ± 0.04	0.952 ± 0.024	0.927 ± 0.011	0.954 ± 0.023	0.895 ± 0.019	0.9 ± 0.049
UniProt Q9Y224	0.958 ± 0.053	0.872 ± 0.031	0.903 ± 0.092	0.918 ± 0.12	0.995 ± 0.011	0.782 ± 0.18
UniProt Q9UHB6|F8VQE1|Q9UHB6-2	1.05 ± 0.14	1.16 ± 0.14	1.35 ± 0.16	1.56 ± 0.21	1.62 ± 0.12	1.86 ± 0.18
TEX264 (UniProt Q9Y6I9)	0.918 ± 0.028	0.919 ± 0.024	0.91 ± 0.041	0.916 ± 0.061	0.867 ± 0.058	0.886 ± 0.029
UniProt Q9UL54-2	1.29 ± 0.17	1.54 ± 0.35	1.57 ± 0.33	1.67 ± 0.33	1.63 ± 0.24	1.69 ± 0.4
DBR1 (UniProt Q9UK59)	1.04 ± 0.066	1.03 ± 0.066	1.02 ± 0.051	0.973 ± 0.11	1.03 ± 0.056	1.03 ± 0.044
NOB1 (UniProt Q9ULX3)	1.07 ± 0.023	1.06 ± 0.086	1.03 ± 0.077	1.07 ± 0.13	1.08 ± 0.054	1.05 ± 0.065
CNOT7 (UniProt Q9UIV1)	1.23 ± 0.044	1.22 ± 0.06	1.29 ± 0.038	1.25 ± 0.037	1.3 ± 0.061	1.26 ± 0.076
WDR3 (UniProt Q9UNX4)	1.28 ± 0.11	1.46 ± 0.1	1.82 ± 0.17	1.97 ± 0.2	2.23 ± 0.2	2.34 ± 0.13
LNPEP (UniProt Q9UIQ6)	0.914 ± 0.015	0.937 ± 0.021	0.909 ± 0.022	0.918 ± 0.035	0.882 ± 0.045	0.872 ± 0.038
UniProt Q9Y6X3	0.977 ± 0.053	1.06 ± 0.086	1.15 ± 0.25	1.09 ± 0.26	0.98 ± 0.057	1.11 ± 0.22
UniProt Q9ULI0|Q9ULI0-2	1.69 ± 0.34	1.83 ± 0.46	1.86 ± 0.57	1.86 ± 0.44	1.75 ± 0.44	1.72 ± 0.48

Target	NP40-soluble protein abundance (concentration: 1mM)	NP40-soluble protein abundance (concentration: 2mM)	NP40-soluble protein abundance (concentration: 4mM)	NP40-soluble protein abundance (concentration: 6mM)	NP40-soluble protein abundance (concentration: 8mM)	NP40-soluble protein abundance (concentration: 10mM)
MRPS2 (UniProt Q9Y399)	1.11 ± 0.13	0.951 ± 0.12	0.932 ± 0.071	0.917 ± 0.17	0.944 ± 0.12	0.884 ± 0.088
UniProt Q9UP95|Q9UP95-5|Q9UP95-6	0.956 ± 0.1	0.979 ± 0.12	0.964 ± 0.11	1.03 ± 0.058	0.909 ± 0.099	0.989 ± 0.035
UniProt Q9Y639|Q9Y639-1|Q9Y639-3|Q9Y639-5	0.919 ± 0.11	0.888 ± 0.06	0.938 ± 0.1	0.926 ± 0.084	0.896 ± 0.061	0.851 ± 0.11
UniProt Q9UKI8|Q9UKI8-5	0.986 ± 0.039	0.998 ± 0.025	1 ± 0.059	0.993 ± 0.041	0.953 ± 0.021	0.977 ± 0.054
POFUT2 (UniProt Q9Y2G5)	1 ± 0.037	1.04 ± 0.019	1.01 ± 0.012	1.02 ± 0.04	0.955 ± 0.029	0.975 ± 0.017
TMED3 (UniProt Q9Y3Q3)	1.08 ± 0.12	1.07 ± 0.12	1.06 ± 0.086	1.04 ± 0.13	1.06 ± 0.057	1.04 ± 0.088
UniProt Q9Y5T5-2	1.08 ± 0.067	1.11 ± 0.032	1.19 ± 0.014	1.33 ± 0.045	1.351 ± 0.012	1.41 ± 0.028
LUC7L2 (UniProt Q9Y383)	1.84 ± 0.14	1.95 ± 0.034	2.05 ± 0.038	2.21 ± 0.066	2.12 ± 0.087	2.11 ± 0.095
UniProt Q9ULV4|Q9ULV4-2|Q9ULV4-3	1.08 ± 0.086	1.16 ± 0.1	1.24 ± 0.11	1.4 ± 0.12	1.43 ± 0.13	1.52 ± 0.16
PARP4 (UniProt Q9UKK3)	1.14 ± 0.017	1.15 ± 0.12	1.12 ± 0.083	1.15 ± 0.14	1.14 ± 0.042	1.19 ± 0.085
UniProt Q9ULE6	1.08 ± 0.084	1.03 ± 0.12	1.06 ± 0.092	0.991 ± 0.1	1.05 ± 0.045	1.02 ± 0.048
UniProt Q9Y303|Q9Y303-2|Q9Y303-3	0.995 ± 0.056	1.03 ± 0.069	1.03 ± 0.083	0.973 ± 0.12	1.02 ± 0.086	0.995 ± 0.063
NOP58 (UniProt Q9Y2X3)	1.08 ± 0.062	1.1 ± 0.054	1.2 ± 0.054	1.35 ± 0.079	1.51 ± 0.042	1.71 ± 0.13
UniProt Q9Y3I0	0.997 ± 0.038	0.974 ± 0.025	0.979 ± 0.043	1.04 ± 0.04	1.02 ± 0.048	1.02 ± 0.048
UniProt Q9UPN7	0.945 ± 0.014	0.941 ± 0.046	0.941 ± 0.029	0.917 ± 0.041	0.924 ± 0.018	0.93 ± 0.037
